Source: PubChem BioAssay (Tox21)
Several values for one entry are separate records, joined by “and”; a condition that tells them apart may be missing. Equal values may be shown once. Inconclusive results are not listed. A call without a number means that no potency is given here. Activity calls are given as the source filed them. The call rests on the fitted dose curve; in most records, active means well fitted cell-killing curve with a large enough effect in the repeat runs; inconclusive means weak or mixed curves, or effect the other way; inactive means flat fitted curve, though single readings scatter.
Potency means the concentration at half of the fitted maximal effect.

Test: qHTS assay to identify small molecule antagonists of the constitutive androstane receptor (CAR) signaling pathway - cell viability counter screen (AID 1224837); further: nearly all actives have a fitted effect of over 45% in size
Conditions: HepG2-CYP2B6-hCAR viability, CellTiter-Fluor, 23 h, co-treated with 50 nM CITCO; series mostly up to 92.4 µM
Source text: National Center for Advancing Translational Sciences [NCATS]
NIH Chemical Genomics Center [NCGC]
U.S. Environmental Protection Agency [EPA]
National Institutes of Environmental Health Sciences [NIEHS]
National Toxicology Program [NTP]
U.S. Food and Drug Administration [FDA]
The constitutive androstane receptor (CAR) is a nuclear receptor which regulates multiple drug metabolizing enzymes (DMEs) and transporters. Activating CAR will generally increase the transcription and subsequent translation of CYP2B6 and CYP3A4. These two DMEs represent about 50% of the drug metabolizing potential in the body. When CAR is deactivated, the metabolizing potential in the body will decrease, subsequently increasing the toxicity in the body or lowering the therapeutic potential of a pro-drug. Recently, there have also been studies performed indicating CARs role in energy metabolism and cancer therapy. Therefore, inhibiting CARs activity could have a potential effect on diabetes and cancer. Identifying environmental toxins and compounds which modulate CAR, through the use of the Tox21 10K compound collection, will be an important step in determining the toxicity and potential therapeutic effects these factors will have on the human body. To differentiate true CAR antagonists from cytotoxic substances, the assay is multiplexed with a cell viability assay.
Tox21 Assay Protocol Summary:
A double-stable (hCAR and CYP2B6-2.2kb) transfected cell line, derived from human hepatoma (HepG2) cells, was utilized for the duration of the quantitative high-throughput screens. The HepG2-CYP2B6-hCAR cells were dispensed at 2500 cells/4 uL/well in 1536-well white solid bottom plates using a Multidrop Combi. After the assay plates were incubated at 37 C/5% CO2 for 4 hrs, 23 nL of compounds at 15 concentrations (from 5-48 columns) or positive control (from 1 to 4 columns) were transferred to the assay plates using a Pintool station. One uL of CITCO (final concentration = 50 nM) was added, using a Flying Reagent Dispenser, inside each well. After a 23 hr incubation period at 37 C/5% CO2, 1 uL of CellTiter-Fluor reagent was added into each well of the assay plates using a Flying Reagent Dispenser. The fluorescence intensity in the plates was then measured using a ViewLux plate reader.
For `Cc1cc(NS(=O)(=O)c2ccc(N)cc2)no1`, the Potency was “inactive”. In the case of `CCCCC(CC)COC(C)=O` (stereo not given), the Potency is reported as “inactive”. With `O=[N+]([O-])c1cc(N(CCO)CCO)ccc1NCCO` the Potency was “inactive”. In the case of `Oc1ccc2ccccc2c1`, the Potency is reported as “inactive”. With `Oc1ccc(OCc2ccccc2)cc1` the Potency was “inactive”. With `O=C(O)c1ccc([N+](=O)[O-])cc1` the Potency was “inactive”. In the case of `CN(C)c1ccc(C(=N)c2ccc(N(C)C)cc2)cc1`, the Potency is reported as 24 µM (active) and 26.3 µM (active). For `Oc1ccc2ccccc2c1N=Nc1ccccc1`, the Potency was 30.6 µM (active). With `c1ccc2ccccc2c1` the Potency was “inactive”. With `CCCCC/C=C\C/C=C\CCCCCCCC(=O)OC` the Potency was “inactive”. With `CC(C)(C)C1CCC(O)CC1` (stereo not given) the Potency was “inactive”. For `Nc1nc2ncc(CNc3ccc(C(=O)N[C@@H](CCC(=O)O)C(=O)O)cc3)nc2c(=O)[nH]1`, the Potency was “inactive”. For `OCCOCCOCCOCCO`, the Potency was “inactive”. In the case of `CCCCC(CC)C(=O)OCCOCCOCCOC(=O)C(CC)CCCC` (stereo not given), the Potency is reported as “inactive”. With `C/C=C(C)/C=C/C=C(C)C` the Potency was “inactive”. For `CCC(C)C=O` (stereo not given), the Potency was “inactive”. With `O=C(Cl)c1c(Cl)c(Cl)c(C(=O)Cl)c(Cl)c1Cl` the Potency was “inactive”. In the case of `Cc1ccc(N)c(S(=O)(=O)O)c1`, the Potency is reported as “inactive”. For `CC(C)(N=C=O)c1cccc(C(C)(C)N=C=O)c1`, the Potency was “inactive”. In the case of `OCC1CCCO1` (stereo not given), the Potency is reported as “inactive”. For `O=Nc1ccc(O)cc1`, the Potency was “inactive”. For `CCCCNC(N)=O`, the Potency was “inactive”. With `CC(C)NCC(O)COc1cccc2ccccc12` (stereo not given) the Potency was “inactive”. For `CC(=O)CCc1ccccc1`, the Potency was “inactive”. With `COCC(C)O` (stereo not given) the Potency was “inactive”. With `O=c1c(-c2ccc(O)cc2)coc2cc(O)ccc12` the Potency was “inactive”. For `CC1Cc2ccccc2N1NC(=O)c1ccc(Cl)c(S(N)(=O)=O)c1` (stereo not given), the Potency was “inactive”. For `CC1CC(OC(=O)c2ccccc2O)CC(C)(C)C1` (stereo not given), the Potency was “inactive”. In the case of `CCOC(=O)/C=C\C(=O)OCC`, the Potency is reported as “inactive”. For `CCCCCCC(C)(C)S`, the Potency was “inactive”. With `COC(=O)Nc1nc2ccc(Sc3ccccc3)cc2[nH]1` the Potency was “inactive”. In the case of `CC1=CC[C@H]2C[C@@H]1C2(C)C`, the Potency is reported as “inactive”. With `NCCNCCNCCNCCN` the Potency was “inactive”. With `Cc1cc(Cc2ccc(N)c(C)c2)ccc1N` the Potency was “inactive”. With `NC(=O)/N=N/C(N)=O` the Potency was “inactive”. For `O=[N+]([O-])c1cccc(Cl)c1`, the Potency was “inactive”. With `Cn1c([N+](=O)[O-])cnc1COC(N)=O` the Potency was “inactive”. For `O=C(Oc1ccccc1)c1ccc(O)cc1`, the Potency was “inactive”. For `CN(CCOc1ccc(CC2SC(=O)NC2=O)cc1)c1ccccn1` (stereo not given), the Potency was “inactive”. With `O=[N+]([O-])C(CO)(CO)CO` the Potency was “inactive”.
